Compounds without any hit were thinned out: in the full panel of roughly 83,000, 20% have a hit.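 The test compound was applied at a single concentration to cells in 96-well plates for 48 hours, and percent growth was recorded.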 Activity calls are given as the source filed them. The calls were made as follows: active = growth percent below 10; inactive = the rest.
Legend:
Test in all cases: NCI-60 one-dose screen, 48 h (100 = growth as untreated, 0 = no growth, -100 = all killed)
Details in all cases: 10 µM unless noted
SR leukemia = test system: SR leukemia
RPMI-8226 leukemia = test system: RPMI-8226 leukemia
OVCAR-8 ovarian = test system: OVCAR-8 ovarian
OVCAR-5 ovarian = test system: OVCAR-5 ovarian
OVCAR-4 ovarian = test system: OVCAR-4 ovarian
SK-OV-3 ovarian = test system: SK-OV-3 ovarian
IGROV1 ovarian = test system: IGROV1 ovarian
OVCAR-3 ovarian = test system: OVCAR-3 ovarian
HS 578T breast = test system: HS 578T breast
NCI/ADR-RES ovarian = test system: NCI/ADR-RES ovarian
T-47D breast = test system: T-47D breast
BT-549 breast = test system: BT-549 breast
MDA-MB-435 melanoma = test system: MDA-MB-435 melanoma
SW-620 colon = test system: SW-620 colon
MCF7 breast = test system: MCF7 breast
HCC-2998 colon = test system: HCC-2998 colon
KM12 colon = test system: KM12 colon
HCT-116 colon = test system: HCT-116 colon

Measured: growth

O=C(O)c1ccc(-c2ccc(/C=N/Nc3nc(Nc4ccccc4)nc(N4CCCCC4)n3)o2)cc1
active: BT-549 breast -4.12%
inactive: SR leukemia 65.5% | RPMI-8226 leukemia 43.7% | OVCAR-8 ovarian 48.7% | OVCAR-5 ovarian 94.9% | OVCAR-4 ovarian 77.1% | SK-OV-3 ovarian 92% | IGROV1 ovarian 45.2% | OVCAR-3 ovarian 64.8% | HS 578T breast 40.7% | NCI/ADR-RES ovarian 57.7% | T-47D breast 63.7% | MDA-MB-435 melanoma 83.2% | SW-620 colon 86.6% | MCF7 breast 80.1% | HCC-2998 colon 74.7% | KM12 colon 61.7%

CCc1n(Cc2ccc3ccccc3n2)cc[n+]1Cc1ccc2ccccc2n1
inactive: SR leukemia 30.2% | OVCAR-8 ovarian 27.1% | OVCAR-5 ovarian 43.2% | OVCAR-4 ovarian 14.5% | SK-OV-3 ovarian 33.4% | IGROV1 ovarian 30% | OVCAR-3 ovarian 14.2% | HS 578T breast 44.8% | NCI/ADR-RES ovarian 104% | BT-549 breast 13.4% | MDA-MB-435 melanoma 14% | SW-620 colon 38.5% | MCF7 breast 13.5% | HCC-2998 colon 27.3% | KM12 colon 12.2%
active: RPMI-8226 leukemia -1.65% | T-47D breast -3.68%

S=c1nc2oc(-c3ccccc3)c(-c3ccccc3)c2c(/N=C\c2ccco2)[nH]1
inactive: SR leukemia 86.3% | RPMI-8226 leukemia 97.6% | OVCAR-8 ovarian 97.4% | OVCAR-5 ovarian 87.7% | OVCAR-4 ovarian 93.6% | SK-OV-3 ovarian 109% | IGROV1 ovarian 101% | OVCAR-3 ovarian 98.4% | HS 578T breast 81.9% | NCI/ADR-RES ovarian 100% | T-47D breast 65.9% | BT-549 breast 103% | MDA-MB-435 melanoma 108% | SW-620 colon 101% | MCF7 breast 93.1% | HCC-2998 colon 109% | KM12 colon 94.1%

CC(=O)c1ccc(Nc2nccc(-c3ccc4ccccc4c3)n2)cc1
inactive: SR leukemia 42.6% | RPMI-8226 leukemia 90% | OVCAR-8 ovarian 96.6% | OVCAR-5 ovarian 99.8% | OVCAR-4 ovarian 105% | SK-OV-3 ovarian 99.3% | IGROV1 ovarian 86.3% | OVCAR-3 ovarian 99.3% | HS 578T breast 86.2% | NCI/ADR-RES ovarian 84% | T-47D breast 88.1% | BT-549 breast 101% | MDA-MB-435 melanoma 69.1% | SW-620 colon 98.6% | MCF7 breast 75.8% | HCC-2998 colon 104% | KM12 colon 81.8%

O=C1/C(=C\c2ccccn2)c2ccccc2N1c1c(Cl)cccc1Cl
inactive: OVCAR-5 ovarian 122% | SK-OV-3 ovarian 27.4% | OVCAR-3 ovarian 27.4% | HS 578T breast 22.9%
active: SR leukemia -4.3% | RPMI-8226 leukemia -12.5% | OVCAR-8 ovarian 4.47% | OVCAR-4 ovarian 3.21% | IGROV1 ovarian 8.25% | T-47D breast 4.47% | BT-549 breast -17.7% | MDA-MB-435 melanoma -5.05% | SW-620 colon -56.9% | MCF7 breast 2.29% | HCT-116 colon -94.4% | HCC-2998 colon -82.1% | KM12 colon -2.11%

COc1ccc(/C=C(/C(=O)n2cnnn2)c2cc(OC)c(OC)c(OC)c2)cc1
active: RPMI-8226 leukemia 3.48% | OVCAR-3 ovarian 1.46% | MDA-MB-435 melanoma -50.3%
inactive: SR leukemia 14.8% | OVCAR-8 ovarian 22.1% | OVCAR-5 ovarian 41.2% | OVCAR-4 ovarian 60.6% | SK-OV-3 ovarian 14.6% | IGROV1 ovarian 41.4% | HS 578T breast 13.5% | T-47D breast 43.1% | BT-549 breast 38.2% | SW-620 colon 21.2% | MCF7 breast 16.2% | HCT-116 colon 13.7% | HCC-2998 colon 28.2% | KM12 colon 17.7%

Cn1c2c(c3ccc(Cl)c(Cl)c31)C(C#N)C(C)(C)NC2=O (centres undefined)
inactive: SR leukemia 66% | RPMI-8226 leukemia 72.1% | OVCAR-8 ovarian 95.1% | OVCAR-5 ovarian 77.7% | OVCAR-4 ovarian 89.6% | SK-OV-3 ovarian 105% | OVCAR-3 ovarian 71.3% | HS 578T breast 34.1% | T-47D breast 74.2% | BT-549 breast 88.1% | MDA-MB-435 melanoma 80.9% | SW-620 colon 67.5% | MCF7 breast 95.3% | HCT-116 colon 76.9% | HCC-2998 colon 91.8% | KM12 colon 91.9%
active: IGROV1 ovarian -5.28%

COc1ccc2c(c1)/C(=N/c1n[nH]c(=S)s1)C(=O)N2
inactive: SR leukemia 69.9% | RPMI-8226 leukemia 54.1% | OVCAR-8 ovarian 92.8% | OVCAR-5 ovarian 102% | OVCAR-4 ovarian 97.7% | SK-OV-3 ovarian 148% | IGROV1 ovarian 75.3% | OVCAR-3 ovarian 96.2% | HS 578T breast 91.7% | T-47D breast 69.6% | BT-549 breast 113% | MDA-MB-435 melanoma 104% | SW-620 colon 91.3% | MCF7 breast 25.1% | HCT-116 colon 103% | HCC-2998 colon 107% | KM12 colon 89%

C=C(C)[C@@H]1CC[C@]2(C(N)=O)CC[C@]3(C)[C@H](CC[C@@H]4[C@@]5(C)CC[C@H](OCCC#N)C(C)(C)[C@@H]5CC[C@]43C)[C@@H]12
inactive: SR leukemia 72.7% | RPMI-8226 leukemia 73.2% | OVCAR-8 ovarian 86.9% | OVCAR-5 ovarian 76.3% | OVCAR-4 ovarian 93.2% | SK-OV-3 ovarian 79.5% | IGROV1 ovarian 90% | OVCAR-3 ovarian 110% | HS 578T breast 88.3% | T-47D breast 72.3% | BT-549 breast 97.8% | MDA-MB-435 melanoma 89.1% | SW-620 colon 87% | MCF7 breast 86.7% | HCT-116 colon 91% | HCC-2998 colon 110% | KM12 colon 89.2%

CCSc1oc(C)nc1[P+](c1ccccc1)(c1ccccc1)c1ccccc1
active: RPMI-8226 leukemia 5.08% | KM12 colon 8.25%
inactive: SR leukemia 36.2% | OVCAR-8 ovarian 21.5% | OVCAR-5 ovarian 69.2% | OVCAR-4 ovarian 38.2% | SK-OV-3 ovarian 28% | IGROV1 ovarian 30.3% | OVCAR-3 ovarian 15.8% | HS 578T breast 56.3% | T-47D breast 14.6% | BT-549 breast 12.4% | MDA-MB-435 melanoma 25.3% | SW-620 colon 32.9% | MCF7 breast 13.7% | HCT-116 colon 14.4% | HCC-2998 colon 29.5%

O=C(Nc1ccc(Br)cc1)C1=NCCCCN1
inactive: SR leukemia 107% | RPMI-8226 leukemia 94.3% | OVCAR-8 ovarian 74.8% | OVCAR-5 ovarian 84.6% | OVCAR-4 ovarian 96.5% | SK-OV-3 ovarian 96.1% | IGROV1 ovarian 87.5% | OVCAR-3 ovarian 103% | HS 578T breast 97.1% | NCI/ADR-RES ovarian 82.5% | T-47D breast 71.3% | BT-549 breast 87.5% | MDA-MB-435 melanoma 75.3% | SW-620 colon 67.3% | MCF7 breast 81% | HCC-2998 colon 106% | KM12 colon 75.6%

CCOC(=O)/C=C1\S/C(=N\Nc2cc(=O)[nH]c3ccccc23)N(c2ccccc2)C1=O
inactive: SR leukemia 96.6% | RPMI-8226 leukemia 112% | OVCAR-8 ovarian 100% | OVCAR-5 ovarian 101% | OVCAR-4 ovarian 84.3% | SK-OV-3 ovarian 101% | IGROV1 ovarian 105% | OVCAR-3 ovarian 104% | HS 578T breast 101% | T-47D breast 94.6% | BT-549 breast 98.4% | MDA-MB-435 melanoma 106% | SW-620 colon 101% | MCF7 breast 91.5% | HCT-116 colon 98.5% | HCC-2998 colon 110% | KM12 colon 101%

C=C(C)[C@@H]1CC[C@]2(C(=O)N3CCN(C)CC3)CC[C@]3(C)[C@H](CC[C@@H]4[C@@]5(C)CC[C@H](OC(=O)c6ccccc6C(=O)O)C(C)(C)[C@@H]5CC[C@]43C)[C@@H]12
inactive: SR leukemia 90.5% | RPMI-8226 leukemia 96.7% | OVCAR-8 ovarian 104% | OVCAR-5 ovarian 104% | OVCAR-4 ovarian 99.2% | SK-OV-3 ovarian 104% | IGROV1 ovarian 97.9% | OVCAR-3 ovarian 110% | HS 578T breast 94.7% | T-47D breast 102% | BT-549 breast 111% | MDA-MB-435 melanoma 99.3% | SW-620 colon 101% | MCF7 breast 96.4% | HCT-116 colon 90.8% | HCC-2998 colon 106% | KM12 colon 106%

Cc1ccc(C=C2C(=O)NC(=O)NC2=O)cc1
inactive: SR leukemia 96.9% | RPMI-8226 leukemia 103% | OVCAR-8 ovarian 100% | OVCAR-5 ovarian 107% | OVCAR-4 ovarian 110% | SK-OV-3 ovarian 105% | IGROV1 ovarian 104% | OVCAR-3 ovarian 105% | HS 578T breast 105% | T-47D breast 113% | BT-549 breast 104% | MDA-MB-435 melanoma 109% | SW-620 colon 109% | MCF7 breast 98.8% | HCT-116 colon 108% | HCC-2998 colon 112% | KM12 colon 108%

Cn1cc(-c2csc(-c3cn(CCCN4CCOCC4)c4ccccc34)n2)c2cccnc21
inactive: SR leukemia 58.9% | RPMI-8226 leukemia 59.5% | OVCAR-8 ovarian 82.6% | OVCAR-5 ovarian 84.7% | OVCAR-4 ovarian 97.8% | SK-OV-3 ovarian 102% | IGROV1 ovarian 98.6% | OVCAR-3 ovarian 96.3% | HS 578T breast 88% | T-47D breast 62.1% | BT-549 breast 88.7% | MDA-MB-435 melanoma 91.6% | SW-620 colon 94.6% | MCF7 breast 85.6% | HCT-116 colon 84.4% | HCC-2998 colon 92.9% | KM12 colon 85.4%

O=C1c2ccccc2C(=O)c2c1cc1c(c2[N+](=O)[O-])OCO1
active: RPMI-8226 leukemia 7.28% | OVCAR-5 ovarian 9.69% | SK-OV-3 ovarian -14.7% | IGROV1 ovarian 5.43% | OVCAR-3 ovarian -20.9% | HS 578T breast 6.81% | T-47D breast 4.66% | SW-620 colon 7.14% | MCF7 breast 3.53% | HCT-116 colon 1.94% | HCC-2998 colon -46.4% | KM12 colon 0.869%
inactive: SR leukemia 14.6% | OVCAR-8 ovarian 14.4% | OVCAR-4 ovarian 19.2% | BT-549 breast 15.8% | MDA-MB-435 melanoma 56.3%

COc1ccc(C(O)c2cc3c(N)c(C(=O)Nc4cccc(Cl)c4C)sc3nc2C)cc1 (centres undefined)
active: SR leukemia 0.176% | RPMI-8226 leukemia -2.02% | OVCAR-3 ovarian -11% | MDA-MB-435 melanoma -29.5% | HCT-116 colon 6.73% | HCC-2998 colon 5.81% | KM12 colon 6.49%
inactive: OVCAR-8 ovarian 10.1% | OVCAR-5 ovarian 35.5% | OVCAR-4 ovarian 25.7% | SK-OV-3 ovarian 11.6% | IGROV1 ovarian 10.7% | HS 578T breast 13.6% | T-47D breast 30.5% | BT-549 breast 17.7% | SW-620 colon 17.9% | MCF7 breast 17%

Source: PubChem BioAssay (NCI)
